SMILES strings stand for the structures. Screen size: about 200,000 compounds; about 3,000 (1.5%) were called active. What follows is part of a selection rich in actives, with near analogues and random picks from the rest. A number with no mark means an inactive call.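 How the source made its calls: active means inhibition above about 50% when tested at 10 µM (limit read from the data); inactive means the rest.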

Sequence of Luciferin 4-monooxygenase (Photinus pyralis) (P08659 whole entry, looked up): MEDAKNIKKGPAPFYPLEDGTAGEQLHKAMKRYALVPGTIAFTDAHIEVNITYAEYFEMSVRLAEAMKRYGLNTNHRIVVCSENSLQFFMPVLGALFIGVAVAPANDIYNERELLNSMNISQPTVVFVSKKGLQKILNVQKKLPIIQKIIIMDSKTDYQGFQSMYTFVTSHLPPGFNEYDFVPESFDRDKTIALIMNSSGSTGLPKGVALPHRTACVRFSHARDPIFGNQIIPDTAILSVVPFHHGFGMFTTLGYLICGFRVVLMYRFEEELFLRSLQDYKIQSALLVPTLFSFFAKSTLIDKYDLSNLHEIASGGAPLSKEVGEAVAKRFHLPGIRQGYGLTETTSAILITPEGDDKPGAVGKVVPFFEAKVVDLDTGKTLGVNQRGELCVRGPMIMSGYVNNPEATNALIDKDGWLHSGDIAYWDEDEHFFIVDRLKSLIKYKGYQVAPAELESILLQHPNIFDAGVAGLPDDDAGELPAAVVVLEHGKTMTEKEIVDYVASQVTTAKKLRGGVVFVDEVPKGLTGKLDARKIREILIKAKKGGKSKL

The assay addresses Luciferin 4-monooxygenase (Photinus pyralis) (UniProt P08659). Description: inhibition of purified FLuc reporter enzyme – biochemical, luminescence, ATPLite, artefact control for luciferase-based inhibitor screens, primary screen (AID 1006). To be noted: ATPLite firefly luciferase biochemical luminescence, 10 min; at 10 µM; active compounds read high. A general note: In ATP-based viability assays light output follows the ATP content of the culture.
For the molecule `CCC(C)N(C)C1CCN(C(=S)Nc2ccc(OC)cc2)CC1` (configuration not stated), the inhibition (as a rule, the change of the read-out against control, counted positive when it falls) is -0.3%.

In the case of `O=C(O)COc1ccc(-c2nccc(-c3cccs3)n2)cc1`, the inhibition is 77.5% (active).

With `CC(C)(c1ccccc1)c1ccc(OCCN)cc1`, the inhibition was -11.4%.

`COc1ccc(/C=C/C(=O)N2CCCC2)cc1OC`: the inhibition is 5.6%.

For the molecule `COc1ccc(-c2cc3ccc(OCc4nn[nH]n4)cc3oc2=O)cc1`, the inhibition is 81.4% (active).

Regarding `COc1cccc(C(=O)Nc2ccc(N3CCCC3)cc2)c1`, the inhibition was 67.6% (active).

As to `COc1ccc(/C=C/C(=O)Nc2ccc3c(c2)OCCO3)cc1OC`, the inhibition is 10.1%.

`CC(=O)c1sc(N/N=C\c2ccc(C)cc2)nc1C`: the inhibition was -5.2%.

With `O=C(NNc1ncnc2c1cnn2-c1ccccc1)c1ccco1`, the inhibition is 6%.

As for `C=CCN(c1ccc(C(=O)Nc2cc(C)cc(C)c2)cc1)S(C)(=O)=O`, the inhibition was -2.7%.

For `COc1cccc(/C=N/NC(=O)c2cccc([N+](=O)[O-])c2)c1OS(=O)(=O)c1ccc(C)cc1`, the inhibition is -9.9%.

With `CN(c1cccc(NC(=O)Nc2ccc(Cl)cc2)c1)S(C)(=O)=O`, the inhibition was 50.6% (active).

Take `O=C(CC1Nc2ccccc2NC1=O)Nc1ccccc1NC(=O)CC1Nc2ccccc2NC1=O` (configuration not stated): the inhibition was 7.9%.

On to `Cc1ccc(-n2c(C)cc(C(=O)CN3C(=O)C(=O)N(C4CCCC4)C3=O)c2C)cc1`, for which the inhibition is -7.1%.

On to `Cc1nnc(SCC(=O)NNC(=O)c2ccc(Cl)cc2)n1CC1CCCO1` (configuration not stated), for which the inhibition is -8.3%.

For the molecule `Cc1cc(Br)ccc1SCC(=O)OCC(=O)NCc1ccc2c(c1)OCO2`, the inhibition is -0.9%.

Consider `CCN(c1ccccc1)S(=O)(=O)c1ccc2[nH]c(=O)[nH]c2c1`, for which the inhibition is -6%.

On to `O=C(Nc1ccnc(-c2ccncc2)n1)c1cccs1`, for which the inhibition was -0.6%.

`OCCNCCOc1ccc(Cl)c(Cl)c1`: the inhibition is 0.7%.

Consider `Oc1ccc(N=Cc2sc3ccccc3c2Cl)cc1`, for which the inhibition is 65.5% (active).

Consider `O=C(CCN1CCN(C/C=C/c2ccccc2)CC1)Nc1cccc(F)c1`, for which the inhibition is -5.5%.

Turning to `Cc1cc(C)nc(NC(=O)c2cccc([N+](=O)[O-])c2)c1`, the inhibition is 0.2%.

With `CCOc1ccc(S(=O)(=O)Nc2nccs2)cc1`, the inhibition was -7.4%.

Turning to `COc1ccc(NC(=S)N2N=CCC2c2ccccc2)cc1` (configuration not stated), the inhibition is 65.3% (active).

`COc1ccc(N=Cc2c(O)[nH]c3ccccc23)cc1OC`: the inhibition was 6%.

For `Nc1c(NCCc2ccccc2)c2ccccc2oc1=O`, the inhibition was -4%.

`CCN(CC)C(=O)c1ccc(O)c(OC)c1`: the inhibition was -4%.

For the molecule `CN(C)CCCn1c(SCCN2C(=O)c3ccccc3C2=O)nc2ccccc2c1=O`, the inhibition was -5.8%.

Turning to `O=C(Nc1ccc2c(c1)CCC2)c1ccc(Br)s1`, the inhibition was 57.1% (active).

Turning to `CC/C(Cc1ccccc1)=N/NC(=O)CCn1nnc2ccccc21`, the inhibition was -3.6%.

For the molecule `CC(C)N(Cc1ccccc1)C(=O)COC(=O)c1cnccn1`, the inhibition was -3.5%.

For the molecule `C/C(=C\C(=O)c1ccccc1)Nc1cccc(O)c1`, the inhibition is 44.4%.

On to `COc1ccccc1NC(=O)COC(=O)Cc1ccc(S(=O)(=O)N2CCCCC2)s1`, for which the inhibition is -8.3%.

On to `CCN(CC)S(=O)(=O)c1cccc(C(=O)Nc2ccccc2)c1`, for which the inhibition was -4.6%.

Regarding `c1c2c(cc3sc(N4CCCCC4)nc13)OCCO2`, the inhibition is 92.9% (active).

`Cn1c(=NC(=O)CSCC(=O)N2CCCCC2)sc2ccccc21`: the inhibition was -5%.

As to `COc1cccc(-c2nc3cc(C)ccc3o2)c1`, the inhibition was 82.8% (active).

Turning to `Cc1ccc2cc(CN(c3ccc(C)c(C)c3)S(C)(=O)=O)c(=O)[nH]c2c1`, the inhibition is -3.5%.

As for `Cn1c(=O)c(Sc2ccc(Cl)cc2)c(O)c2ccccc21`, the inhibition was -5.7%.

`C/C(=N/NC(=O)CSc1ccccn1)c1ccc([N+](=O)[O-])cc1`: the inhibition was -6.6%.

`COc1ccc(Cn2c(-c3ccc(Cl)cc3)c[n+]3ccccc23)cc1`: the inhibition was 7.2%.

On to `COc1ccc(-n2nnnc2SCC(=O)Nc2ccccc2)cc1`, for which the inhibition was -8%.

Turning to `Cc1nc2ccc(NC(=S)N3CCC(C)CC3)cc2nc1C`, the inhibition is -2.6%.

For the molecule `O=C(Nc1ccc(NC(=O)c2cccs2)cn1)c1ccco1`, the inhibition was 83.2% (active).

Regarding `Cc1noc(C)c1/C=N/Nc1ccc2ccccc2n1`, the inhibition is 13.4%.

`COc1ccc(C2=NOC3(CC(=O)N(c4ccc(C)cc4)C3=O)C2)cc1` (configuration not stated): the inhibition is -1.7%.

Consider `COc1cccc2sc(NNC(=O)c3nc4ccccc4s3)nc12`, for which the inhibition is -1.8%.

`CN1CCN(C(=O)CCc2nc(-c3ccc(Cl)cc3)no2)CC1`: the inhibition is -4.7%.

Take `C/C(=N\Nc1nc2ccccc2[nH]1)c1cccs1`: the inhibition was 73.6% (active).

As for `COc1ccc(NC(C(=O)Nc2cccc(C(C)=O)c2)c2ccccc2)cc1` (configuration not stated), the inhibition is 1.7%.

On to `COc1ccccc1-n1ccnc1SCC(=O)NC(C)(C)C`, for which the inhibition is -7.3%.

For the molecule `O=C(c1cn2ccccc2n1)N1CCc2c([nH]c3ccccc23)C1c1ccccn1` (configuration not stated), the inhibition was 1%.

In the case of `COc1ccc(C(=S)Nc2ccccc2)cc1`, the inhibition is 8.7%.

As for `CCCCc1cc(=O)oc2cc(C)cc(OCc3nn[nH]n3)c12`, the inhibition was -6.7%.

In the case of `O=C(CCl)N(Cc1cccc([N+](=O)[O-])c1)c1cccc(Cl)c1`, the inhibition is -6.8%.

For the molecule `O=C(C1=C[C@H](c2coc3ccccc3c2=O)C[C@H](OCc2ccc(CO)cc2)O1)N1CCN(Cc2ccccc2)CC1`, the inhibition is -6.2%.

For `O=C(Nc1ccc2nccnc2c1)c1ccco1`, the inhibition was 13%.

In the case of `COc1ccc(C2COC(=O)C2=N)c(NC(=O)c2ccccc2)c1` (configuration not stated), the inhibition was -6.7%.

On to `CC1CN/C(=C\C(=O)c2ccc(Br)cc2)C(=O)N1` (configuration not stated), for which the inhibition was 52.4% (active).

Consider `O=C(Oc1ccccc1Cl)c1ccc(N2CCOCC2)c([N+](=O)[O-])c1`, for which the inhibition was -14.3%.

For the molecule `CC(NC(=O)c1cccc2ccccc12)c1ccc2c(c1)CCCC2` (configuration not stated), the inhibition was -6.2%.

Regarding `COc1c(Cl)cc(C(=O)Nc2ccc(Cl)cn2)cc1Cl`, the inhibition is -5.9%.

Values taken from PubChem BioAssay AID1006 (Sanford-Burnham Center for Chemical Genomics, 2008).
